DT40 TDP1 CPT: growth inhibition of DT40 Tdp1-/-;hTDP1 cells with camptothecin (screen for TDP1 inhibitors); chicken DT40 Tdp1-/-;hTDP1 cells + 20 nM CPT, ATP luminescence, 48 h; Potency, µM (doses to about 46.2 µM), most hits filed as inhibitors; 420,000 compounds, 12% hits; AID 686979; further: nearly all actives have a fitted effect of over 55% in size
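Cell growth measured by CellTiter-Glo luminescence after a minimum 48 h, 37 C compound exposure with 20 nM CPT in Tdp1-knockout DT40 cells stably expressing hTDP1, seeded 400/well; qHTS titration format.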
RORg inh: inhibitors of mouse ROR gamma transcriptional activity; Drosophila S2 Gal4-RORgamma UAS-luciferase reporter, 20 h; Potency, µM (highest dose often 53.6 µM), most hits filed as inhibitors; 310,000 compounds, 5.4% hits; P51450; further: nearly all actives have a fitted effect of over 60% in size
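Using a luciferase readout, inhibitors were identified by reduced reporter activity in Drosophila cells coexpressing a copper-inducible Gal4–ROR gamma fusion and UAS-driven Photinus luciferase, incubated 20 hr after 700 uM copper sulfate.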
VP16 counter: inhibits Gal4-VP16 luciferase reporter, ROR gamma counter-screen. Potency, µM (titrated, usually from 53.6 µM), actives largely listed as inhibitors. 310,000 compounds, 3.5% hits. AID 2546. Drosophila S2 Gal4-VP16 UAS-luciferase, luminescence, 20 h;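 further: Gal4-VP16 expression switched on by copper sulfate through the metallothionein promoter; nearly all actives have a fitted effect of over 50% in size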
ELG1 repair inh: blocks ELG1-dependent DNA repair in HEK293T cells. AID 504467. Potency, µM (series often up to 46.1 µM), hits mostly inhibitors. HEK293T ELG1-luciferase reporter, luminescence, 16 h; DNA damage induced by 5-fluorouridine. 330,000 compounds, 2.3% hits; further: nearly all actives have a fitted effect of over 55% in size
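Cells (2,000 per well) received 5-fluorouridine plus test compound or DMSO and were incubated 16 hr at 37 °C, 5% CO2. Luciferase activity was read by luminescence 30 min after ONE-Glo addition; signal suppression marked inhibition of damage-induced ELG1 function.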
TDP1 cell noCPT: qHTS for Inhibitors of human tyrosyl-DNA phosphodiesterase 1 (TDP1): qHTS in cells in absence of CPT | DT40 Tdp1-/- hTDP1 cells, no CPT, ATP luminescence, 48 h | Potency, µM (doses to about 46.2 µM), most hits filed as inhibitors | 420,000 compounds, 15% hits; further: nearly all actives have a fitted effect of over 55% in size
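Chicken DT40 Tdp1-/- cells complemented with human TDP1, screened without camptothecin (DMSO vehicle only), 400 cells/well. Compounds pin-transferred, cells incubated at 37 °C for at least 48 hr. Growth read as ATP-dependent luminescence (CellTiter-Glo, 30 min at RT).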
ALOX12 inh: blocks human arachidonate 12S-lipoxygenase. purified 12hLO, xylenol orange hydroperoxide absorbance. Potency, µM (highest dose often 108 µM), most hits filed as inhibitors. 580,000 compounds, 1.1% hits. AID 1671190
Target sequence (P18054 whole entry, looked up): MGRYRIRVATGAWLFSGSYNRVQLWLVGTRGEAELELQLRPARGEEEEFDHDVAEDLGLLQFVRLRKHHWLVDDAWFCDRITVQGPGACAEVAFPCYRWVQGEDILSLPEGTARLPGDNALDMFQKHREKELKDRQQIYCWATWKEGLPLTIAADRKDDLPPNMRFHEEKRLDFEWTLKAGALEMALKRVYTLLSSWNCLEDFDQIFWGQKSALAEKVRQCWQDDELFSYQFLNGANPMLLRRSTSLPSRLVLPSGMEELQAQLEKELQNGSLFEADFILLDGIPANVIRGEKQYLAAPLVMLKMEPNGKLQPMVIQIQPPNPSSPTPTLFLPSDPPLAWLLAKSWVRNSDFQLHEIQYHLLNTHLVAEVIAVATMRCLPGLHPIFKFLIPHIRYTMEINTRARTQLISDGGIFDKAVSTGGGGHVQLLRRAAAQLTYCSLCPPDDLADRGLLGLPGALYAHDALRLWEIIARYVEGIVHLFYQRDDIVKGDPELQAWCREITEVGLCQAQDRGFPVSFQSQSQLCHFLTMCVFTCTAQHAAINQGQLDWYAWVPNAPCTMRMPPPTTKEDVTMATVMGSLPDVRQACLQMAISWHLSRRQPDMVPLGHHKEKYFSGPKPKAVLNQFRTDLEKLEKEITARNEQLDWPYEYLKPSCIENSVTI
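Purified human 12hLO (150 nM final) in 25 mM Hepes, 0.01% Triton X-100, pH 7.0 was preincubated 15 min at room temperature with compound. Then 40 uM arachidonic acid was added, 30 min. Hydroperoxide was read by Fe-XO absorbance ratio 573/405 nm.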
A number is an active result; . = inactive; ? = inconclusive; / = not tested or not shown; [ ] = dose if it differs, or a comment. This is a sample that favours compounds with a hit; in the whole collection about 15% have one here. The call rests on the fitted dose curve; in most records, active means well fitted curve in the direction sought with a large enough effect; inconclusive means small, poorly fitted or top-dose-only effect, or another doubt; inactive means no such curve, though single readings can be large; an effect the other way counts as inactive or inconclusive.

SMILES | DT40 TDP1 CPT | RORg inh | VP16 counter | ELG1 repair inh | TDP1 cell noCPT | ALOX12 inh
O=C(NCCc1ccccc1)c1nc(-c2cccc3[nH]ccc23)no1 | / | / | / | / | / | .
Cc1cc(C)c(S(=O)(=O)NCc2ccc3c(c2)cc(C)n3C)c(C)c1 | ? | ? | . | . | 23µM | .
CC(=O)N/N=C/c1cc(C(C)(C)C)cc(/C=N/NC(C)=O)c1O | . | 2.8µM | 14µM | 15µM | 26µM | .
O=C(Oc1oc(-c2ccco2)nc1C=Nc1ccccc1)c1ccoc1 | 5.2µM | . | . | ? | 12µM | .
O=C(c1ccccc1)c1coc2c1C(=O)c1ccccc1C2=O | ? | 18µM | ? | ? | ? | .
CCOC(=O)C1(CC2CC2)CCN(C(=O)c2cc(C3CC3)nc3ccccc23)CC1 | ? | . | . | ? | 23µM | .
Cc1ccc(NC(=O)c2ccccc2Oc2ccccc2)cc1S(=O)(=O)N(C)C | / | / | / | / | / | .
Clc1ccc2c(c1)N=C(N1CCNCC1)c1ccccc1N2 | 13µM | . | . | / | 9.2µM | .
Cn1cccc1Cc1nnc(SCC(=O)Nc2nccs2)n1CCc1ccccc1 | 20.6µM | 17.8µM | ? | ? | ? | .
Cc1ccccc1OCc1nnc(SCC(=O)Nc2ccc3nc(SCC(=O)Nc4ccccc4)sc3c2)n1C | ? | . | ? | ? | 15µM | .
COc1ccc2nc(NC(=O)c3cc(S(=O)(=O)N4CCOCC4)ccc3C)sc2c1 | ? | . | . | ? | 18µM | .
CCOc1ccc(Br)cc1C(=O)N/N=C/c1c[nH]c2ccccc12 | . | . | . | . | ? | ?
C=CCn1c(C)cc(C(=O)Cn2c(=O)c3c(ncn3CC)n(Cc3ccccc3)c2=O)c1C | / | / | / | / | / | .
CCOc1cc(C)c(S(=O)(=O)Nc2ccccc2OCC)cc1C | / | / | / | / | / | .
CN1CCN(NC(=O)COc2cccc(C(F)(F)F)c2)CC1 | . | . | . | . | . | .
Cc1cccc(CN2CCCN(S(=O)(=O)c3ccccc3)CCC(=O)NCC2)c1 | / | / | / | / | / | .
CN1C(=O)/C(=C\c2cc(N=Nc3ccccc3)ccc2O)SC1=S | 21µM | . | . | . | 23µM | .
COc1ccc(C(=O)Nc2ccc3nc4c(c(Nc5ccc(OC)c(OC)c5)c3c2)CCCC4)c(OC)c1 | 3.3µM | / | / | / | 2.9µM | .
Nc1nc(-c2ccccc2)c(N=Nc2ccccc2Cl)s1 | . | . | ? | . | 16µM | ?
COC(=O)C(=O)CC(=O)c1ccc(C)s1 | / | / | / | / | / | .
CN(CCc1ccccc1)C(=O)c1ccc(NC(=O)Cc2cccc(NC(=O)C3CCN(C(=O)C4CC4)CC3)c2)cc1 | . | / | / | / | . | .
CC(C)N(Cc1ccccc1)S(=O)(=O)c1ccc(-c2cc(C(F)(F)F)on2)s1 | ? | / | / | / | ? | .
NC1=NC[C@H](Cc2ccc(O)cc2)N1CCc1cccc(F)c1 | . | . | . | . | ? | .
Cc1ccc(CNC(=O)N2CCC(Oc3ncccc3C(=O)N3CCOCC3)C2)cc1 (stereo not given) | / | / | / | / | / | .
CC1CC(C)CN(C(C)C(=O)Nc2cc(S(=O)(=O)N3CCCCC3)ccc2Cl)C1 (stereo not given) | ? | / | / | . | 14.6µM | .
SMILES | DT40 TDP1 CPT | RORg inh | VP16 counter | ELG1 repair inh | TDP1 cell noCPT | ALOX12 inh
CCCCn1nc(C(=O)Nc2cccc(C#N)c2)c2ccccc2c1=O | / | / | / | / | / | .
CCOC(=O)[C@]12CCCC=C1N(Cc1ccc(Cl)cc1Cl)C(=O)[C@H](CC(=O)NCCCOC)C2 | ? | / | / | / | 16µM | .
Cc1ccc(CCNC(=O)c2ccc3c(Cl)c4c(nc3c2)CCCC4)cc1 | ? | / | / | / | 18.4µM | .
Cc1ccc([N+](=O)[O-])cc1NC(=O)c1ccc(C(C)(C)C)cc1 | ? | ? | ? | ? | 13µM | .
CCC1CCC(C(=O)Nc2ccc(Br)cc2)CC1 (stereo not given) | / | / | / | / | / | .
CCOC(=O)c1oc2cc(O)c(CC)cc2c(=O)c1-c1ccc2c(c1)OCCO2 | . | ? | . | . | . | ?
CCCCN1CC[C@H]2C=CC[C@@H](C(=O)Nc3ccc(OC)cc3)[C@H]2C1=O | . | / | / | / | ? | .
CCOC(=O)C(C)Oc1cccc2c(=O)n(CC(=O)NCc3ccco3)ccc12 (stereo not given) | 1.6µM | . | . | . | 2.1µM | /
COc1ccc(C)cc1NC(=O)CSc1ccc(-c2ccccn2)nn1 | ? | . | . | . | 20.6µM | .
COC(=O)c1c(C)[nH]c(O)c1C=Nc1ccc(C(C)C)cc1 | ? | ? | ? | ? | 18.4µM | ?
O=C1N2CCCC2CN1C1CCN(Cc2ccccc2C(F)(F)F)CC1 (stereo not given) | / | / | / | / | / | .
CS(=O)(=O)c1ccc(C(=O)OCC(=O)N2CCOCC2)cc1[N+](=O)[O-] | / | / | / | / | / | .
C=CCCC(=O)NC1CCN(Cc2cccc(C(F)(F)F)c2)CC1 | / | / | / | / | / | .
CCOc1ccc(NC(=O)c2cnn(-c3ccc(C)c(Cl)c3)c2C2CCNCC2)cc1 | 23µM | / | / | / | ? | .
CN(Cc1nc(-c2cccnc2)no1)S(=O)(=O)c1ccc2ccccc2c1 | . | . | . | . | . | .
C=CCSc1nnc(NC(=O)CSc2nc3ccccc3o2)s1 | 23.1µM | ? | ? | . | ? | .
O=C(c1cc([N+](=O)[O-])ccc1N1CCOCC1)N1CCN(c2ccc([N+](=O)[O-])cc2)CC1 | 13µM | / | / | . | 15µM | .
Nc1ncnc2c1ncn2[C@@H]1O[C@H](CNCc2ccc(OCc3ccccc3)cc2)[C@@H](O)[C@H]1O | 18µM | / | / | ? | 10µM | .
COC/C=C/C1=CC2=CC(=O)C(C)(OC(=O)c3cnc4ccccc4n3)C(=O)C2=CN1C1CC1 (stereo not given) | ? | / | / | / | 21µM | .
Cn1c(=O)c2cc(C(=O)N3CCN(c4cccc(C(F)(F)F)c4)CC3)sc2c2ccccc21 | ? | / | / | / | 3.66µM | .
O=C(CSCCSCC(=O)c1ccccc1)c1ccccc1 | / | / | / | / | / | .
Cc1nc2ccccc2c2c1CC(C(C)(Cl)Br)O2 (stereo not given) | 6.5µM | . | ? | ? | 3.7µM | .
CN[C@H](C(=O)N[C@H]1C[C@@](O)(C(=O)N[C@H](CC(C)C)C(N)=O)C[C@@H](O)[C@@H]1O)C(C)C | / | / | / | / | / | .
COc1ccccc1Nc1ccc(Nc2ccccc2OC)nn1 | . | . | . | ? | ? | .
Cc1csc(N2CCCC2c2nc3cc(Cl)c(N4CCCCC4)cc3n2CCCO)n1 (stereo not given) | ? | / | / | / | 16.4µM | .
SMILES | DT40 TDP1 CPT | RORg inh | VP16 counter | ELG1 repair inh | TDP1 cell noCPT | ALOX12 inh
CC1Sc2ccc(S(=O)(=O)CCC(=O)NC3CCCC(C)C3C)cc2NC1=O (stereo not given) | 21µM | . | . | . | 21µM | .
CC(=O)c1c(CSc2ccccc2)oc2ccc(O)c(CN(C)C)c12 | 23.1µM | . | . | . | ? | ?
O=C(Oc1cccc2cccnc12)c1ccc(-c2ccccc2)cc1 | / | / | / | / | / | .
COc1ccc(NC(=O)C2CCCN(c3c4c(nc5ncnn35)CCC4)C2)cc1OC (stereo not given) | ? | . | . | . | ? | .
Cc1[nH]c(-c2ccc3c(c2)OCO3)nc1C(=O)O | 10µM | . | . | . | 18µM | .
COc1cccc(N2C(=O)NC(=NC3CCCC3)C23CCN(Cc2cccnc2)C3)c1 (stereo not given) | / | / | / | / | / | .[6.33 µM]
COCCN1C(=O)CS(=O)(=O)C12CCN(C(=O)Cc1cccc(OC)c1)CC2 | / | / | / | / | / | .
CCC/C=C/c1ccc(CN2C(C)C(=O)N(Cc3cn(CCOCOC)nn3)CCS2(=O)=O)cc1 (stereo not given) | . | / | / | / | ? | .
CCN(CC)c1ccc(-c2n[nH]c(=S)n2-c2ccccc2)cc1 | 18µM | 1.6µM | . | ? | 23µM | ?

Bioassay records (PubChem)
